A selection: hits, their analogues and other compounds. The true share with any hit is near 0.78%.
CCT chaperon mod: changes cytosolic chaperonin activity | purified chaperonin ATPase assay, HTRF ADP detection, 30 min | activity change, % (concentration not given with the values), hits read low | hit rate 0.3% among 360,000 | AID 651819; in the data active = activity change below about -30%; note: % is set by controls: 0 for no effect and ±100 for the full control effect
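We incubate TRiC, 40 or 20 nM final, with library compounds at 76 uM and 10 uM ATP for 30 min at 37 °C. ADP formed is detected with Transcreener HTRF reagents after 30 min at room temperature.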
Tb PGK inh: blocks T. brucei phosphoglycerate kinase; PGK/GAPDH coupled, Kinase-Glo luminescence, 60 min; hit rate 0.043% among 380,000; Potency, µM (titrated, usually from 57.5 µM), for the others: at the highest dose activity change, negative = inhibition, most hits filed as inhibitors; AID 602233; note: potency is the fitted concentration of half-maximal effect; % is set by controls: 0 for no effect and ±100 for the full control effect; nearly all actives have a fitted effect of over 60% in size
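Recombinant glycosomal PGK reaction used 1,3-bisphosphoglycerate generated in-well by GAPDH (100nM final) in 100mM TEA pH 7.6, 5mM MgCl2, 0.01% Tween-20. After 60 minutes at room temperature, ATP was read by Kinase-Glo Plus luminescence end-point.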
GLS inhibitor: blocks human kidney-isoform glutaminase activity; O94925; GLS enzymatic activity, qHTS titration; Potency, µM (series often up to 45.5 µM), inactives show at the highest dose activity change, negative = inhibition, most hits filed as inhibitors; hit rate 0.21% among 410,000; AID 624170; note: potency is the fitted concentration of half-maximal effect; % is set by controls: 0 for no effect and ±100 for the full control effect
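Two-point fluorescence kinetic (t0, 30 min RT) for hKGA; glutamate detected via glutamate oxidase–HRP–Amplex Red. Substrate: 1 mM L-glutamine solution; buffer 45 mM KH2PO4, pH 8.2.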
PI4K2A inh: PI4K2A (human) kinase inhibition | Q9BTU6 | purified PI4K2A, ADP-Glo luminescence, 1 h; stronger effect = lower value | activity change, negative = inhibition, % at 76.9 µM | hit rate 0.13% among 420,000 | AID 1346378; in the data active = activity change below about -50%; inconclusive = mostly about -30% to -49%;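 note: -100% = wells without enzyme as full effect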
Target sequence (Q9BTU6 whole entry, looked up): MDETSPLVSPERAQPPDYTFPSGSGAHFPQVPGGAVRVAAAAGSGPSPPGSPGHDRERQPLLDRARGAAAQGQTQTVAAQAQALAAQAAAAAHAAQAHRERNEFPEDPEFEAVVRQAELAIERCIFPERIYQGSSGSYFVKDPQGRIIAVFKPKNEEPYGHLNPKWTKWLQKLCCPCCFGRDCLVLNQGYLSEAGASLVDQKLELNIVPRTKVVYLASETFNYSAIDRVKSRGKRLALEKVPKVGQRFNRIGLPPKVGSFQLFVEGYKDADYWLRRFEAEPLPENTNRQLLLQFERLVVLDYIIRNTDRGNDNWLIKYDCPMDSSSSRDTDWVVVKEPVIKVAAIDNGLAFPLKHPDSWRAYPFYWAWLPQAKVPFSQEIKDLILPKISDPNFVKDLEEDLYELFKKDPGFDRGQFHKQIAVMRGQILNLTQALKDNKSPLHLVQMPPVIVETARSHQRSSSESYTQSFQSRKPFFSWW
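PI4K2A activity was measured by ADP-Glo luminescence: enzyme (4 ug/mL stock) and phosphatidylinositol (1.2 mM stock) in Tris pH 7.5/MgCl2/EGTA/Triton X-100 buffer were reacted with ATP (300 microM stock) for one hour at ambient temperature.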
PINK1 modulator: modulators of PINK1 expression | AID 624263 | hit rate 0.2% among 410,000 | Potency, µM (titrated, usually from 76.6 µM), without a hit: at the highest dose activation (PINK1 increase), usual class: activators | PINK1 immunofluorescence, high-content cytometry, 24 h; active = well fitted activation curve with a large enough effect; inconclusive = small, poorly fitted or top-dose-only effect; cell line not stated here; note: potency is the fitted concentration of half-maximal effect; % of control where 0% means no effect; nearly all actives have a fitted effect of over 65% in size
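Measures PINK1 amount and localization on or inside mitochondria by immunofluorescence. Stable cells get compounds at 5 concentrations for 24 hours before fixation and staining; CCCP controls included.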
The depositor's hits bear a star; i = inactive; u = inconclusive; x = no result shown; ! = a repeat was not active; [ ] = dose if it differs, or a comment. Unless noted, calls come from the whole dose curve; as a rule, active = well fitted curve in the direction sought with a large enough effect; inconclusive = small, poorly fitted or top-dose-only effect, or another doubt; inactive = no such curve, though single readings can be large; an effect the other way counts as inactive or inconclusive.

SMILES | CCT chaperon mod | Tb PGK inh | GLS inhibitor | PI4K2A inh | PINK1 modulator
CCN(CC)c1ccc(/C=N/N2CCOCC2)c(O)c1 | 2 | -5% | 13µM* | 5 | 2%
CN(C)c1ccc(N=Nc2nc3ccccc3n2C)cc1 | -1 | 14µM* | 10% | -70* | 2%
CCOC(=O)c1ccc2c(c1)nc(SCC(=O)c1ccco1)n2CC | 0 | -14% | 14% | -4 | -1%
O=C(NNC(=S)NC(=O)c1ccccc1Cl)c1cccc([N+](=O)[O-])c1 | 0 | -3% | -20% | 3 | 0%
C[c-]1[c-](C)[c-](C)[c-](C)[c-]1C.[Fe].c1cc2nccc(N3CCCC3)[c-]2c1 (centres undefined) | -4 | u | 13µM*! | -16 | 2%
CCCCOC(=O)c1ccc(NC(=S)N2CCN(c3ncc4c(=O)c(C(=O)O)cn(CC)c4n3)CC2)cc1 | -1 | 1% | 2% | -5 | 28µM*
Cc1cc(C)cc(CC(Cc2nc3ccccc3[nH]2)c2nc3ccccc3[nH]2)c1 (centres undefined) | 2 | i | 5% | 2 | 16µM*
COc1ccc2c(c1OC)C(=O)N(c1cccc(C(F)(F)F)c1)C2 | -2 | -4% | 16% | 8 | 3.2µM*
Cc1nc(N/N=C/c2ccccn2)sc1C | 2 | u | 13% | u | 12%
O=[N+]([O-])c1ccc(O/N=[N+](\[O-])N2CCN(c3ccccc3)CC2)c([N+](=O)[O-])c1 | x | x | x | x | 2%
CCn1c(SCC(=O)NCc2ccc3c(c2)OCO3)nnc1-c1ccncc1 | -53* | -1% | 17% | -3 | -1%
CN1C(=CC=C2C=C(I)C(=O)C(I)=C2)C(C)(C)c2ccccc21 | -2 | u | -10% | -9 | 5%
CN(C)S(=O)(=O)c1cccc(N=C2NN=C(c3ccccc3)CS2)c1 | -5 | i | 12% | -9 | 32µM*
Cc1cccc(C)c1NC(=S)NCCc1ccc(O)c(O)c1 | -3 | i | 4µM* | 4 | 2%
CC(NC(CCc1ccccc1)C(=O)O)C(=O)N1CCCC1C(=O)O (centres undefined) | x | x | -4% | x | x
CCCCCCN1C[C@@H](n2cc(-c3ccc(F)cc3)nn2)[C@H](O)C[C@@H]1c1ccc(Cl)cc1 | 1 | -8% | -4% | -3 | u
Nc1nc(Nc2ccccc2)nc2ccccc12 | -2 | u | -3% | u | 2%
CCOc1cc(/C=C(/C#N)c2nc3ccccc3[nH]2)ccc1Oc1ccc([N+](=O)[O-])cn1 | -2 | -6% | -12% | 5 | x
CN(C)c1ccc(C=c2c3cc([N+](=O)[O-])ccc3n3c2cc(-c2ccccc2)[n+]3C)cc1 | 1 | -19% | -2% | -51* | 0%
O=C(CSc1ccc2ccccc2c1)NCCc1ccc(O)c(O)c1 | -1 | 5% | 1.4µM* | 5 | 0%
CN(C)CCN1CCN(c2cccc(Cl)c2)C1=O | x | x | x | -2 | x
Oc1cc(-c2nc3ccccc3s2)cc2c1OCCN(Cc1cccn1-c1ncccn1)C2 | x | x | x | x | 4%
COc1cc(CNc2ccc(N3CCOCC3)cc2)ccc1OCC(=O)NC(C)(C)C | -4 | -4% | 46% | -2 | 0%
COCC(=O)Nc1cc(C(=O)N2CCN(C)C(c3ccccc3)C2)c2c(c1)nc(-c1ccncc1)n2C (centres undefined) | x | x | x | x | -1%
Cc1cc(S(=O)(=O)N(Cc2ccccn2)Cc2ccco2)ccc1-n1cnnn1 | -2 | 4% | -5% | -4 | x
Cc1ccc2nc(CNC(=O)c3cc(NC(=O)c4ccccc4)cc4ncn(C5CCCC5)c34)cn2c1 | x | x | x | x | 0%
COc1ccc(CNC(=O)CNC(=O)c2ccc(Br)o2)cc1OC | -107* | -2% | 8% | -7 | -1%
COc1ccc2c(c1)CCc1cnc(-n3ncc(C(=O)N4CCN(CCO)CC4)c3C3CC3)nc1-2 | x | x | x | x | 0%
COc1ccc(-c2cnc3c(NC(C)=O)cc(-c4cccc(C(=O)N(C)C)c4)cn23)cc1OC | -33* | x | 13% | -6 | 5%
